# According to the supplement of paper PMC9433436:
# ± gives the standard deviation of the averaged measurements. Whole data set: some 4,100 sequences, median “relative kcat/Km (krel) vs genomic leader AAAGAU” near 1.7, cut for the highest 2% near 6.5. Only a selection was taken, and the highest values are over-represented in it overall.
# Molecular target: T1, E. coli RNase P holoenzyme (M1 P RNA + rnpA protein) (UniProt P0A7Y8)
# T1 sequence: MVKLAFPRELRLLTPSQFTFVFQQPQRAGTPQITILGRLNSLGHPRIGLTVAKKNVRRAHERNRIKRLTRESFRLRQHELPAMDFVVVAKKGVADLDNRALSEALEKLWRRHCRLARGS
# Assay: relative kcat/Km (krel) vs genomic leader AAAGAU (relative (reference leader = 1)); higher = faster RNase P cleavage
# Description: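 HTS-Kin: a pool of ptRNA-Met (21C construct) with all 4096 combinations of 5' leader nucleotides N(-6) to N(-1) was processed in vitro by E. coli RNase P (P RNA + rnpA/C5 protein) under multiple-turnover conditions at 37 C, pH 8, 17.5 mM MgCl2. Residual substrate was Illumina-sequenced at several fractions reacted, and relative kcat/Km (krel) was computed by internal competition kinetics, calibrated to the genomic leader (AAAGAU = 1). The listed hexamer is the varied N(-6)..N(-1) leader (DNA letters), and it sits between a fixed 5' stem-loop flank (GCAUGCACGAAAGUGCGUGCUAUGAA) and the mature tRNA-Met starting GGCUACGUAGCUCAGUUGG. Two technical replicates are averaged.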
# [1] = fraction of substrate reacted: ~13-16% (15.68% repeat 1, 13.17% repeat 2)
# [2] = fraction of substrate reacted: ~26-29% (28.66% repeat 1, 26.4% repeat 2)
# [3] = fraction of substrate reacted: ~9-10% (9.79% repeat 1, 9.1% repeat 2)
sequence,measurement,setting,value
ATGGCA,relative kcat/Km,[1],1.34 ± 1.2
same,relative kcat/Km,[2],1.01 ± 0.3
GCTGCC,relative kcat/Km,[3],1.37 ± 0.5
same,relative kcat/Km,[1],0.461 ± 0.12
same,relative kcat/Km,[2],0.965 ± 0.29
AGTTTT,relative kcat/Km,[3],2.68 ± 0.23
same,relative kcat/Km,[1],3.38 ± 0.73
same,relative kcat/Km,[2],5.01 ± 1.8
TCCTCG,relative kcat/Km,[3],2.35 ± 1.9
same,relative kcat/Km,[1],2.52 ± 0.14
same,relative kcat/Km,[2],3.64 ± 0.61
GCCTTA,relative kcat/Km,[3],2.94 ± 1.2
same,relative kcat/Km,[1],3.35 ± 0.54
same,relative kcat/Km,[2],5.21 ± 1.5
CGTCGC,relative kcat/Km,[3],2.49 ± 0.74
same,relative kcat/Km,[1],3.77 ± 0.95
same,relative kcat/Km,[2],4.81 ± 1.1
CAACCC,relative kcat/Km,[3],1.41 ± 0.43
same,relative kcat/Km,[1],1.26 ± 0.56
same,relative kcat/Km,[2],1.22 ± 0.096
TCCGCC,relative kcat/Km,[3],4.39 ± 0.68
same,relative kcat/Km,[1],5.9 ± 0.79
same,relative kcat/Km,[2],7.97 ± 3.5
GCCTTT,relative kcat/Km,[3],3.36 ± 1.7
same,relative kcat/Km,[1],3.71 ± 0.066
same,relative kcat/Km,[2],5.06 ± 1.7
GCCAAC,relative kcat/Km,[3],1.34 ± 0.25
same,relative kcat/Km,[1],1.28 ± 1.1
same,relative kcat/Km,[2],3.94 ± 1
CACAAA,relative kcat/Km,[3],3.35 ± 0.11
same,relative kcat/Km,[1],4.93 ± 1.2
same,relative kcat/Km,[2],6.59 ± 2.9
GATTAC,relative kcat/Km,[3],2.65 ± 0.6
same,relative kcat/Km,[1],4.2 ± 0.47
same,relative kcat/Km,[2],6.1 ± 2.1
TACACA,relative kcat/Km,[3],3.05 ± 1.1
same,relative kcat/Km,[1],3.7 ± 0.067
same,relative kcat/Km,[2],5.53 ± 2.6
CCTCCC,relative kcat/Km,[3],0.874 ± 0.5
same,relative kcat/Km,[1],1.06 ± 0.17
same,relative kcat/Km,[2],1.57 ± 0.17
TAATCT,relative kcat/Km,[3],1.87 ± 1.1
same,relative kcat/Km,[1],3.08 ± 0.23
same,relative kcat/Km,[2],4.22 ± 1.6
TCCATA,relative kcat/Km,[3],4.06 ± 1.5
same,relative kcat/Km,[1],4.66 ± 0.32
same,relative kcat/Km,[2],6.71 ± 2.6
AAGGGA,relative kcat/Km,[2],1.11 ± 0.65
TTCCAA,relative kcat/Km,[3],4.78 ± 1.8
same,relative kcat/Km,[1],6.03 ± 0.65
same,relative kcat/Km,[2],8.56 ± 3.5
GTGTAA,relative kcat/Km,[3],1.31 ± 0.75
same,relative kcat/Km,[1],2.41 ± 1.1
same,relative kcat/Km,[2],2.94 ± 1.5
GTCAAA,relative kcat/Km,[3],4.62 ± 1.6
same,relative kcat/Km,[1],5.99 ± 1.9
same,relative kcat/Km,[2],8.75 ± 3.3
TCCTAC,relative kcat/Km,[3],4.6 ± 1.6
same,relative kcat/Km,[1],5.74 ± 0.95
same,relative kcat/Km,[2],9.69 ± 4.1
TGTTGC,relative kcat/Km,[3],2.72 ± 0.32
same,relative kcat/Km,[1],2.95 ± 0.082
same,relative kcat/Km,[2],4.88 ± 1.9
AACCGC,relative kcat/Km,[3],3.24 ± 0.86
same,relative kcat/Km,[1],3.02 ± 0.23
same,relative kcat/Km,[2],4.02 ± 0.71
TCGTAT,relative kcat/Km,[3],4.13 ± 0.92
same,relative kcat/Km,[1],4.78 ± 0.97
same,relative kcat/Km,[2],7.28 ± 3.4
TGCATC,relative kcat/Km,[3],2.12 ± 1.2
same,relative kcat/Km,[1],1.5 ± 0.48
same,relative kcat/Km,[2],2.05 ± 0.7
TCTGTT,relative kcat/Km,[3],1.56 ± 0.75
same,relative kcat/Km,[1],1.38 ± 1.1
same,relative kcat/Km,[2],1.89 ± 1.2
TTCTTT,relative kcat/Km,[3],4.38 ± 0.77
same,relative kcat/Km,[1],6.36 ± 1.2
same,relative kcat/Km,[2],8.65 ± 4
GTGTCA,relative kcat/Km,[3],1.15 ± 0.97
same,relative kcat/Km,[1],0.779 ± 0.57
same,relative kcat/Km,[2],1.49 ± 0.16
ACCTAA,relative kcat/Km,[3],2.83 ± 0.76
same,relative kcat/Km,[1],4.49 ± 0.31
same,relative kcat/Km,[2],6.74 ± 2.3
GACACC,relative kcat/Km,[3],3.17 ± 1.9
same,relative kcat/Km,[1],3.35 ± 0.2
same,relative kcat/Km,[2],5.28 ± 1.8
TAGGTG,relative kcat/Km,[2],0.812 ± 0.66
ACGTTC,relative kcat/Km,[3],2.18 ± 0.36
same,relative kcat/Km,[1],2.45 ± 0.76
same,relative kcat/Km,[2],3.59 ± 1.4
AGATGT,relative kcat/Km,[3],0.906 ± 0.45
same,relative kcat/Km,[2],1.84 ± 1.7
ATCATC,relative kcat/Km,[3],3.27 ± 0.66
same,relative kcat/Km,[1],4.72 ± 0.78
same,relative kcat/Km,[2],6.25 ± 2.5
TTCGCA,relative kcat/Km,[3],4.21 ± 0.84
same,relative kcat/Km,[1],6.08 ± 1.7
same,relative kcat/Km,[2],8.75 ± 3.8
CTCACA,relative kcat/Km,[3],3.32 ± 0.59
same,relative kcat/Km,[1],3.94 ± 0.75
same,relative kcat/Km,[2],5.85 ± 2.7
CCGCAG,relative kcat/Km,[2],1.14 ± 1.1
GGTAAG,relative kcat/Km,[3],1.39 ± 1.3
same,relative kcat/Km,[1],0.931 ± 0.053
same,relative kcat/Km,[2],2.32 ± 1.1
TAGGGA,relative kcat/Km,[3],0.803 ± 0.65
TGCAGA,relative kcat/Km,[3],1.65 ± 0.82
same,relative kcat/Km,[1],2.24 ± 0.094
same,relative kcat/Km,[2],2.7 ± 0.68
AATACA,relative kcat/Km,[3],1.91 ± 0.78
same,relative kcat/Km,[1],1.7 ± 0.041
same,relative kcat/Km,[2],2.02 ± 0.66
CGCGGG,relative kcat/Km,[3],0.135 ± 0.028
same,relative kcat/Km,[2],0.258 ± 0.092
TGTTAG,relative kcat/Km,[3],2.17 ± 1.1
same,relative kcat/Km,[1],2.36 ± 0.065
same,relative kcat/Km,[2],4.6 ± 1.1
TTCGTA,relative kcat/Km,[3],3.36 ± 1.3
same,relative kcat/Km,[1],4.26 ± 0.22
same,relative kcat/Km,[2],6.35 ± 2.4
CTCCGA,relative kcat/Km,[3],4.78 ± 2
same,relative kcat/Km,[1],5.35 ± 1.6
same,relative kcat/Km,[2],8.07 ± 3.3
TACATG,relative kcat/Km,[3],0.765 ± 0.67
same,relative kcat/Km,[1],1.44 ± 0.13
same,relative kcat/Km,[2],3.16 ± 1.2
ATCTGC,relative kcat/Km,[3],3.18 ± 0.4
same,relative kcat/Km,[1],3.94 ± 1.9
same,relative kcat/Km,[2],6.13 ± 3
TACAGA,relative kcat/Km,[3],4.52 ± 2
same,relative kcat/Km,[1],5.66 ± 0.35
same,relative kcat/Km,[2],8.3 ± 3
